Experimental findings from PubChem BioAssay (EPA / NIEHS) are described below.

Each structure is given as a SMILES string. Some structures have more than one record in an assay (separate samples or runs), and their calls can disagree. The source made the active and inactive calls. How the source made its calls: active means hit-call score of the fitted dose curve at least 0.9, where 1 is the maximum; inactive means score below 0.9.

Read-out in the assay: Interleukin-6 (IL6), IL6 (gene 3569)
Description: BSK_CASM3C_IL6: BioMAP Diversity Plus: CASM3C Assay for Interleukin-6 (IL6) Biomarker Activity for (AID 2283040). The following applies: primary human coronary artery smooth muscle cells; actives raise or lower the signal.
On to `O=C(O)C(F)(F)C(F)(F)C(F)(F)C(F)(F)C(F)(F)C(F)(F)C(F)(F)F`, for which the outcome was inactive. In the case of `COP(=O)(OC)OC=C(Cl)Cl`, the result was inactive. On the same count and under the same terms, as for `COP(=S)(OC)Oc1ccc([N+](=O)[O-])cc1`, the entry is “inactive”; as for `O=C(NC(=O)c1c(F)cccc1F)Nc1ccc(OC(F)(F)C(F)OC(F)(F)F)c(Cl)c1` (configuration not stated), “inactive”; as for `CCc1ccc(C(=O)NN(C(=O)c2cc(C)cc(C)c2)C(C)(C)C)cc1`, “inactive”. Still for that read-out and setting: the entry for `COC(=O)c1ccccc1S(=O)(=O)NC(=O)N(C)c1nc(C)nc(OC)n1` is “inactive”; for `COC(=O)c1ccccc1CS(=O)(=O)NC(=O)Nc1nc(OC)cc(OC)n1` it is “inactive”.

On to `O=C(O)CCCOc1ccc(Cl)cc1Cl`, for which the result was inactive. For `O=[N+]([O-])/N=C1\NCCN1Cc1ccc(Cl)nc1`, the result was inactive. Still for that read-out and setting: the entry for `Cc1[nH]c(=O)n(C(C)(C)C)c(=O)c1Cl` is “inactive”. Regarding `CC(C)(C)C(O)C(Oc1ccc(Cl)cc1)n1cncn1` (configuration not stated), the result was inactive. Consider `CCOCN(C(=O)CCl)c1c(C)cccc1CC`, for which the result was inactive. Consider `[2H]C1([2H])[n+]2ccccc2-c2cccc[n+]2C1([2H])[2H]`, for which the outcome was inactive.

As for `CCOc1nc(NC)nc(NC(=O)NS(=O)(=O)c2ccccc2C(=O)OC)n1`, the result was inactive.

With `Cc1cc(C)nc(NC(=O)NS(=O)(=O)c2ccccc2C(=O)OC2COC2)n1`, the result was inactive. Same read-out and setting: as for `COc1nn(CSP(=S)(OC)OC)c(=O)s1`, the entry is “inactive”.

For `Oc1ccc(Cl)cc1Cc1ccccc1`, the AC50 (as a rule, the midpoint of the concentration-response curve, whichever way the signal moves) was 30.5 µM (active) [middle of 4 runs] and the outcome was inactive. On to `CCOC1Oc2ccc(OS(C)(=O)=O)cc2C1(C)C` (configuration not stated), for which the outcome was inactive. On the same count and under the same terms, as for `ClC1C(Cl)C(Cl)C(Cl)C(Cl)C1Cl` (configuration not stated), the entry is “inactive”; as for `N#CN`, “inactive”; as for `CC1(c2ccc(Oc3ccccc3)cc2)OC(=O)N(Nc2ccccc2)C1=O` (configuration not stated), “inactive”.

In the case of `CCCN(CCC)c1c([N+](=O)[O-])cc(C(F)(F)F)cc1[N+](=O)[O-]`, the result was inactive. `COc1cc(OC)nc(NC(=O)NS(=O)(=O)c2cc(NC=O)ccc2C(=O)N(C)C)n1`: the result was inactive. Regarding `O=S(=O)(O)C(F)(F)C(F)(F)C(F)(F)C(F)(F)C(F)(F)C(F)(F)C(F)(F)C(F)(F)F`, the result was inactive. As for `N#Cc1c(Cl)c(Cl)c(Cl)c(C#N)c1Cl`, the concentration at half-maximal activity (AC50) is 3.56 µM (active). As for `O=[N+]([O-])c1c(Cl)c(Cl)c(Cl)c(Cl)c1Cl`, the result was inactive.
